In PubChem BioAssay AID2577 (National Center for Advancing Translational Sciences (NCATS), 2010):
Activity calls are given as the source filed them. Calls come from the whole dose curve; as a rule, active = well fitted curve in the direction sought with a large enough effect; inactive = no such curve, though single readings can be large or run the other way.

These compounds were tested against Lysosomal alpha-glucosidase (Homo sapiens) (UniProt P10253) (assay: qHTS Assay for Inhibitors and Activators of N370S glucocerebrosidase as a Potential Chaperone Treatment of Gaucher Disease: Alpha-Glucosidase Counterscreen). Settings: purified human alpha-glucosidase, 4MU-alpha-glucoside fluorescence.
Excerpt: NIH Chemical Genomics Center [NCGC] NIH Molecular Libraries Probe Production Centers Network [MLPCN] MLPCN Grant: MH086442-01 Assay Submitter (PI): Wei Zheng Glucocerebrosidase (GC) catalyzes the hydrolysis of beta-glucocerebroside to glucose and ceramide in lysosomes. Mutations in the glucocerebrosidase gene result in Gaucher disease, an autosomal recessive lysosomal storage disorder. Many of the mutations encountered in patients with Gaucher disease are missense alterations that may cause misfolding, decreased stability and/or mistrafficking of this lysosomal protein. […] These inhibitors include iminosugar analogs and three non-iminosugar inhibitors identified from a previous HTS of 62,000 compounds with the wild type recombinant enzyme. However, the enhancement of enzyme activity by the chaperone action of an enzyme inhibitor must be balanced against the direct inhibition of the enzyme. An enzyme activator could also function as a chaperone by binding to the enzyme and helping to correct its misfolding and mistrafficking. While activators for GC have not yet been identified, they may have better therapeutic potential than inhibitors. Therefore the discovery and development of chemical activators may provide a new strategy for the chaperone therapy. To characterize compound selectivity, selected hits from the primary screen were screened against purified alpha-glucosidase, a related sugar hydrolase. Alpha-glucosidase is responsible for hydrolysis of terminal, non-reducing 1,4-linked alpha-D-glucose residues with release of alpha-D-glucose.
NCGC Assay Protocol Summary: This is a fluorogenic enzyme assay with 4-methylumbelliferyl-alpha-D-[…] as the substrate and human alpha-glucosidase as the enzyme preparation. Upon the hydrolysis of this fluorogenic substrate, the resulting product, 1. 4-methyllumbelliferone, can be excited at 365 nm and emits at 440 nm which can be detected by a standard fluorescence plate reader. Data were normalized to the controls for basal activity (without enzyme) and 100% activity (with enzyme). The AC50 values were determined from concentration-response data modeled with the standard Hill equation. Assay buffer: 50 mM citric acid (titrated with potassium phosphate to pH 5.0), 0.005% Tween-20, pH 5.0. (pH 5.0 is an optimal condition for this enzyme assay) 1536-well assay protocol for the human alpha-glucosidase: (1) Add 2 ul/well of enzyme (4 nM final) (2) Add 23 nL compounds in DMSO solution. The final titration was 0.7 nM to 77 uM. (3) Add 1 ul of substrate (400 uM final) (4) Incubate at room temperature for 20 min. (5) Add 2 ul stop solution (1M NaOH and 1M Glycine mixture, pH 10) (6) Detect the assay plate in a ViewLux plate reader (PerkinElmer) with Ex=365 nm and Em=440nm. Keywords: Alpha-glucosidase, Pompe Disease, pharmacological chaperone, chaperone therapy, high throughput screening, alpha-glucosidase inhibitor, MLSMR, MLSCN, NIH Roadmap, qHTS and NCGC

SMILES	max response
N#Cc1ccc(S(=O)(=O)N2CCN(c3nc(-c4cccs4)nc4ccccc34)CC2)cc1	-5.53% (inactive)
O=S(=O)(c1cccc(Cl)c1)N1CCN(c2nc(-c3cccs3)nc3ccccc23)CC1	-11.5% (inactive)
CC(=O)c1ccc(S(=O)(=O)N2CCN(c3nc(-c4cccs4)nc4ccccc34)CC2)cc1	-5.52% (inactive)
O=S(=O)(c1ccccc1C(F)(F)F)N1CCN(c2nc(-c3ccccc3)nc3ccccc23)CC1	-7.6% (inactive)
CC(=O)c1ccc(S(=O)(=O)N2CCN(c3nc(-c4ccccc4)nc4ccccc34)CC2)cc1	-3.56% (inactive)
O=S(=O)(c1ccc2c(c1)OCCO2)N1CCN(c2nc(-c3cccs3)nc3ccccc23)CC1	-3.67% (inactive)
O=[N+]([O-])c1cccc(S(=O)(=O)N2CCN(c3nc(-c4cccs4)nc4ccccc34)CC2)c1	-3.53% (inactive)
O=S(=O)(c1ccc(F)cc1)N1CCN(c2nc(-c3cccc(Br)c3)nc3ccccc23)CC1	-5.01% (inactive)
O=[N+]([O-])c1ccc(S(=O)(=O)N2CCN(c3nc(-c4ccccc4)nc4ccccc34)CC2)cc1	-3.59% (inactive)
O=S(=O)(c1cccc(Cl)c1)N1CCN(c2nc(-c3ccccc3)nc3ccccc23)CC1	-3.54% (inactive)
O=S(=O)(c1ccccc1)N1CCN(c2nc(-c3cccs3)nc3ccccc23)CC1	-12.9% (inactive)
COc1ccc(S(=O)(=O)N2CCN(c3nc(-c4cccs4)nc4ccccc34)CC2)cc1	-3.66% (inactive)
O=[N+]([O-])c1cccc(S(=O)(=O)N2CCN(c3nc(-c4ccccc4)nc4ccccc34)CC2)c1	-5.2% (inactive)
CCOc1ccc(S(=O)(=O)N2CCN(c3nc(-c4ccccc4)nc4ccccc34)CC2)cc1OCC	-7.31% (inactive)
COc1ccc(S(=O)(=O)N2CCN(c3nc(-c4ccccc4)nc4ccccc34)CC2)cc1	-14.8% (inactive)
COc1ccc(S(=O)(=O)N2CCN(c3nc(-c4cccs4)nc4ccccc34)CC2)cc1OC	-12% (inactive)
COc1ccc(-c2nc(N3CCN(S(=O)(=O)c4ccc(F)cc4)CC3)c3ccccc3n2)cc1	-2.56% (inactive)
CCOC(=O)c1ccc(S(=O)(=O)N2CCN(c3nc(-c4ccccc4)nc4ccccc34)CC2)cc1	-5.28% (inactive)
NS(=O)(=O)c1ccc(S(=O)(=O)N2CCN(c3nc(-c4ccccc4)nc4ccccc34)CC2)cc1	-7.36% (inactive)
O=S(=O)(c1ccc(OC(F)(F)F)cc1)N1CCN(c2nc(-c3cccs3)nc3ccccc23)CC1	-3.54% (inactive)

SMILES	max response
O=S(=O)(c1ccccc1F)N1CCN(c2nc(-c3cccs3)nc3ccccc23)CC1	-14.1% (inactive)
O=S(=O)(c1ccccc1Br)N1CCN(c2nc(-c3ccccc3)nc3ccccc23)CC1	-18.6% (inactive)
O=S(=O)(c1ccc2c(c1)CCCC2)N1CCN(c2nc(-c3cccs3)nc3ccccc23)CC1	-7.5% (inactive)
N#Cc1ccccc1S(=O)(=O)N1CCN(c2nc(-c3cccs3)nc3ccccc23)CC1	-5.04% (inactive)
O=[N+]([O-])c1ccccc1S(=O)(=O)N1CCN(c2nc(-c3ccccc3)nc3ccccc23)CC1	-3% (inactive)
Cc1ccc(-c2nc(N3CCN(S(=O)(=O)c4ccc(F)cc4)CC3)c3ccc(Cl)cc3n2)cc1	-14.5% (inactive)
O=S(=O)(c1ccc(Br)cc1)N1CCN(c2nc(-c3ccccc3)nc3ccccc23)CC1	-1.71% (inactive)
N#Cc1ccc(S(=O)(=O)N2CCN(c3nc(-c4ccccc4)nc4ccccc34)CC2)cc1	-5.2% (inactive)
O=S(=O)(c1cccc(C(F)(F)F)c1)N1CCN(c2nc(-c3ccccc3)nc3ccccc23)CC1	-12.7% (inactive)
O=S(=O)(c1cccc(C(F)(F)F)c1)N1CCN(c2nc(-c3cccs3)nc3ccccc23)CC1	-4.78% (inactive)
O=S(=O)(c1ccc(Cl)cc1)N1CCN(c2nc(-c3cccc(Br)c3)nc3ccccc23)CC1	-4.16% (inactive)
O=S(=O)(c1ccccc1C(F)(F)F)N1CCN(c2nc(-c3cccs3)nc3ccccc23)CC1	-3.11% (inactive)
CC(C)(C)c1ccc(S(=O)(=O)N2CCN(c3nc(-c4cccs4)nc4ccccc34)CC2)cc1	-6.75% (inactive)
O=S(=O)(c1ccc(F)cc1)N1CCN(c2nc(-c3cccs3)nc3ccccc23)CC1	-15.5% (inactive)
O=S(=O)(c1ccc2c(c1)CCC2)N1CCN(c2nc(-c3ccccc3)nc3ccccc23)CC1	-9.75% (inactive)
O=S(=O)(c1ccc(F)cc1)N1CCN(c2nc(-c3ccc(F)cc3)nc3cc(Cl)ccc23)CC1	-3.75% (inactive)
O=[N+]([O-])c1ccccc1S(=O)(=O)N1CCN(c2nc(-c3cccs3)nc3ccccc23)CC1	-3.63% (inactive)
O=S(=O)(c1ccc(F)cc1)N1CCN(c2nc(-c3ccccc3)nc3cc(Cl)ccc23)CC1	-12.7% (inactive)
Cc1ccc(S(=O)(=O)N2CCN(c3nc(-c4cccs4)nc4ccccc34)CC2)cc1	-8.42% (inactive)
O=S(=O)(c1ccc(F)cc1)N1CCN(c2nc(-c3ccccc3)nc3ccccc23)CC1	-3.53% (inactive)
